Test results: the supplement of paper PMC9399229
Values joined by “and” are separate entries in the source; they are usually repeats but may differ in a detail not shown here. Equal entries are not always repeated. ± gives the standard deviation of the averaged measurements. In all, about 1,900 compounds were measured (“relative cell viability (CellTiter-Glo), compound alone”: median about 1, lowest 2% from about 0.16 on). Many of the other results were omitted from the sample, so the lowest values are more common in it than they were.

What follows are molecules tested on Hep3B (assay: relative cell viability (CellTiter-Glo), compound alone (fraction); higher = more viable cells (less growth inhibition)). Details: cabozantinib 0 µM; 4 days.

Row | SMILES | relative cell viability
1 | Cc1ccc(C(=O)c2cc(O)c(O)c([N+](=O)[O-])c2)cc1 [Tolcapone] | 1.05 ± 0.076
2 | C=CC(=O)Nc1ccc2ncnc(Nc3cccc(Br)c3)c2c1 | 1.48 ± 0.24
3 | NC(=S)N/N=C/c1ncccc1N [Triapine] | 1.17 ± 0.017
4 | COc1cc(Nc2ncc(F)c(Nc3ccc4c(n3)N(COP(=O)(O)O)C(=O)C(C)(C)O4)n2)cc(OC)c1OC [Fostamatinib (R788)] | 0.843 ± 0.025
5 | C/C(=C\c1ccc(C(=O)O)cc1)c1ccc2c(c1)C(C)(C)CCC2(C)C [TTNPB (Arotinoid Acid)] | 1.11 ± 0.1
6 | CO[C@H]1C[C@@H]2CC[C@@H](C)[C@@](O)(O2)C(=O)C(=O)N2CCCC[C@H]2C(=O)O[C@H]([C@H](C)C[C@@H]2CC[C@@H](OP(C)(C)=O)[C@H](OC)C2)CC(=O)[C@H](C)/C=C(\C)[C@@H](O)[C@@H](OC)C(=O)[C@H](C)C[C@H](C)/C=C/C=C/C=C/1C [Ridaforolimus (Deforolimus, MK-8669)] | 1.07 ± 0.074
7 | CC(=O)Nc1ccccc1 [Acetanilide] | 1.17 ± 0.044
8 | CC(C)(C)C(=O)Nc1ccc2c(c1)C(=O)C(=O)c1ccccc1-2 | 0.0728 ± 0.012
9 | CC1=CC(=O)c2ccccc2C1=O [Menadione] | 0.9362 ± 0.0074
10 | NC(=O)CCCSc1nc(N)nc(-c2c(Cl)cc3c4c(cccc24)COC3)n1 | 0.19 ± 0.026
11 | Cc1[nH]c2ccccc2c1CCNC(=O)c1cccs1 | 1.19 ± 0.067
12 | O=C(/C=C/c1cccc(S(=O)(=O)Nc2ccccc2)c1)NO [Belinostat (PXD101)] | 0.216 ± 0.019
13 | Cc1[nH]c2ccccc2c1CCNCc1ccc(/C=C/C(=O)NO)cc1 [Panobinostat (LBH589)] | 0.12 ± 0.019
14 | Cn1cc(-c2ccncc2)c(-c2ccc(OCc3ccc4ccccc4n3)cc2)n1 | 1.13 ± 0.025
15 | COc1cc(Br)c(Nc2nc(-c3c(C)nc4ncccn34)cs2)c(Br)c1 | 0.601 and 0.575
16 | O=C(Nc1cc(C(F)(F)F)cc(C(F)(F)F)c1)c1cc(Cl)ccc1O | 0.0996 ± 0.0025
17 | O=C(Nc1ccccc1)c1ccccc1O [Salicylanilide] | 1.147 ± 0.0051
18 | CC(ONC(=O)c1cc(C(F)(F)F)cc(C(F)(F)F)c1)C(=O)Nc1ccc(Cl)cc1 (stereo not drawn) | 1.02 ± 0.094
19 | CN1CCN(Cc2ccc(-c3cnc4[nH]cc(-c5ccc6[nH]ccc6c5)c4c3)cc2)CC1 | 0.791 ± 0.033

Row | SMILES | relative cell viability
20 | CCNC(=O)c1noc(-c2cc(C(C)C)c(O)cc2O)c1-c1ccc(CN2CCOCC2)cc1 | 0.176 ± 0.04
21 | CCNC(=O)c1noc(-c2cc(Cl)c(O)cc2O)c1-c1ccc(OC)cc1 | 0.15572 ± 2.3e-05
22 | CCNC(=O)c1[nH]nc(-c2cc(Cl)c(O)cc2O)c1-c1ccc(OC)cc1 | 0.348 ± 0.025
23 | COc1ccc2cccc(CCNC(C)=O)c2c1 [Agomelatine] | 1.1 ± 0.097
24 | CC(=O)Nc1ccc(NC(=S)NC(=O)c2ccc(C(C)(C)C)cc2)cc1 [Tenovin-1] | 0.269 ± 0.0096
25 | CC1(C)CC[C@]2(NC(=O)C(C)(F)F)CC[C@]3(C)[C@H](C(=O)C=C4[C@@]5(C)C=C(C#N)C(=O)C(C)(C)[C@@H]5CC[C@]43C)[C@@H]2C1 [Omaveloxolone (RTA-408)] | 0.206 ± 0.0087
26 | COc1cc(N2CCN(C)CC2)ccc1Nc1nccc(-c2cn(C)c3cnccc23)n1 | 1.05 ± 0.027
27 | CC(=O)N1CCN(CCOc2ccc(C3CCN(C4=Nn5c(nnc5C(F)(F)F)CC4)CC3)cc2)CC1 | 1.3 ± 0.037
28 | CNc1cc(-c2cccc(Cl)c2Cl)nc(N)n1 | 1.1 ± 0.021
29 | Cc1[nH]nc2ccc(-c3cncc(OC[C@@H](N)Cc4ccccc4)c3)cc12 | 0.123 ± 0.0016
30 | Cn1nc(C(C)(C)C)cc1C(=O)N[C@@H](Cc1cccc(Cl)c1)C(=O)NCC#N [Cathepsin Inhibitor 1] | 1.151 ± 0.011
31 | O=C(NCc1ccc(Oc2ccccc2)cc1)c1nc(-c2cc(Br)c(O)c(Br)c2)no1 | 1.13 ± 0.022
32 | Cn1cc(CNCC2CCN(c3ncc(C(=O)NO)cn3)CC2)c2ccccc21 | 0.163 ± 0.029
33 | O=C(NC1CC1)c1cc(-c2cccs2)on1 [Isoxazole 9 (ISX-9)] | 1.13 ± 0.015
34 | O=C(O)C(S)=Cc1c[nH]c2ccc(F)cc12 | 1.27 ± 0.013
35 | Cc1cc(C)c(CNC(=O)c2cc(-c3ccc(N4CCN(C)CC4)nc3)cc3c2c(C)cn3C(C)C)c(=O)[nH]1 | 1.078 ± 0.0077
36 | O=C(/C=C/c1ccc(O)cc1)c1ccc(O)cc1O [Isoliquiritigenin] | 0.904 ± 0.33
37 | O=c1[nH]c(=O)n(C2CC(O)C(CO)O2)cc1Br (stereo not drawn) [Bromodeoxyuridine (BrdU)] | 1.04 ± 0.082
38 | CN(C)Cc1ccc(S(=O)(=O)n2ccc(/C=C/C(=O)NO)c2)cc1 [Resminostat] | 0.781 ± 0.029
